# BJeLR viability = BJeLR cell viability loss | BJeLR (HRASV12) viability, CellTiter-Glo ATP luminescence, 48 h | inhibition, % (test concentration not listed) | actives 0.17% (n = 300,000); in the data active = inhibition above about 50%
# PrPC surface inh = reduces human prion protein on the cell surface; P04156; cell surface PrPC, TR-FRET read-out; inhibition, % at 13.8 µM; actives 0.43% (n = 370,000); AID 720596; in the data active = inhibition above about 24%; also: 0% = median of the test wells and 100% = reference compound wells
# FBA Mtb inh = inhibitors of M. tuberculosis fructose-bisphosphate aldolase. AID 588726. inhibition, % at 1 µM. actives 2.3% (n = 360,000). purified M. tuberculosis FBA, fluorescence read-out. P9WQA3; in the data active = inhibition above about 27%;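 also: 0% = vehicle and 100% = reference inhibitor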
# RecA splice inh = Mtb RecA intein splicing inhibition | inhibition, % (test concentration not listed) | actives 0.75% (n = 290,000) | P9WHJ3 | AID 2221 | cell-free RecA intein splicing, fluorescence; in the data active = inhibition above about 30%;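 also: 0% = vehicle wells and 100% = reference inhibitor control wells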
# GDH-TPI counter = inhibits GDH-TPI coupling enzymes, artifact for Mtb FBA screen; GDH-TPI coupled enzyme counterscreen, NADH absorbance; inhibition, % at 4.8 µM; actives 1.2% (n = 360,000); AID 588335; in the data active = inhibition above about 30%;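 also: 0% = DMSO wells and 100% = wells lacking the enzyme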
# PrPC confirm = confirmation of inhibitors of cell surface human prion protein; cell surface PrPC level, TR-FRET; shares compounds with PrPC surface inh; inhibition, % at 13.8 µM; actives 65% (n = 1,500); in the data active = inhibition above about 25%
# LD9 tox = LD9 cell cytotoxicity, PrPc inhibitor counter-screen; shares compounds with PrPC surface inh; LD9 cells cytotoxicity, luminescence viability; inhibition, % at 13.8 µM; actives 29% (n = 1,500); AID 743201; in the data active = inhibition above about 9.5%
# * hit, by the source's call; x = not tested or not shown. An excerpt weighted towards active compounds, which were near 4.2% of everything screened.
SMILES,BJeLR viability,PrPC surface inh,FBA Mtb inh,RecA splice inh,GDH-TPI counter,PrPC confirm,LD9 tox
COc1ccc2cc(C(C)=O)c(=O)oc2c1,-16,-4,4,-14,11,x,x
CN(C)S(=O)(=O)c1ccc(N2CCCC2)c(C(=O)Nc2nccs2)c1,x,52*,0,x,13,54*,-5
COc1cccc2c(NCc3ccccc3)nc(-n3c(N)nc4ccccc43)nc12,x,70*,x,x,x,49*,98*
COC(=O)N1C2CCCCC2=NN(c2ccccc2)N1C(=O)OC (stereo unspecified),x,29*,0,x,x,5,-2
COc1cc(C(=O)Nc2scc(-c3ccc(Br)cc3)c2C(=O)O)cc(OC)c1OC,0,56*,7,19,3,60*,-5
Cc1cccc(Nc2ncnc3ccc(Br)cc23)c1,1,26*,-4,1,17,31*,-1
CCCc1cc(Nc2c(C)n(C)n(-c3ccccc3)c2=O)n2c(nc3ccccc32)c1C#N,1,-1,8,-10,13,x,x
O=[N+]([O-])c1ccc(N2CCOCC2)c2c1no[n+]2[O-],x,29*,-6,x,16,45*,98*
O=C(CN1C(=O)CCSc2ccccc21)Nc1cccc(Cl)c1F,x,-5,x,x,x,x,x
C1=C(CCNc2ncnc3c2[nH]c2ccccc23)CCCC1,x,40*,5,x,9,40*,22*
CC(=O)c1cc(-c2ccc(Cl)c(C(F)(F)F)c2)c(=O)n2c1CCC2,x,4,x,x,x,x,x
O=c1c2ccccc2oc2cc(Br)ccc12,x,-6,0,x,5,x,x
CC(=O)O[C@H]1C(=O)[C@@]2(C)[C@H]([C@H](OC(=O)c3ccccc3)[C@]3(O)C[C@H](OC(=O)[C@H](O)C(NC(=O)c4ccccc4)c4ccccc4)C(C)=C1C3(C)C)[C@]1(OC(C)=O)CO[C@@H]1C[C@@H]2O (stereo partly specified),40,31*,0,6,-2,27*,8
COC(=O)[C@]12C[C@H](CC(=O)NCC3CCCCC3)C(=O)N(Cc3ccccc3)C1=C[C@H](COCc1ccccc1)O[C@@H]2C,x,-1,x,x,x,x,x
CCOC(=O)c1c(/N=C/N(C)C)sc(/C=N/Nc2ccccc2)c1-c1ccc(Cl)cc1,0,26*,-1,-7,4,33*,-5
CCC(C)NC(=O)C(NS(=O)(=O)c1ccc2c(c1)c(=O)n(C)c(=O)n2C)c1ccccc1 (stereo unspecified),x,42*,3,x,-4,8,-1
C[C@@H]1/C=C/CC(=O)N[C@H](c2cccc(Br)c2)[C@H](C)/C=C/CC(=O)N[C@@H]1c1cccc(Br)c1,x,-1,x,x,x,x,x
CC1CC(C)CC(C)C(O)C(C#N)=CC=CCC(C2CCCC2C(=O)O)OC(=O)CC(O)C(C)C1 (stereo unspecified),x,87*,-2,x,-2,98*,51*
CCN1CCN(C(=O)c2ccc3c(c2)N(Cc2ccc(C)cc2)CCS3)CC1,-1,-6,26,3,7,x,x
O=C(NNC(=O)C(c1ccccc1)c1ccccc1)c1ccccn1,20,34*,1,14,4,23,43*
CCN(CC)C(=O)Cn1cc(C(=O)C(=O)N2CCc3ccccc32)c2ccccc21,1,53*,-1,-2,14,13,-2
O=C(NCc1c(F)cccc1F)C1CCCN(c2ncccn2)C1 (stereo unspecified),x,0,x,x,x,x,x
COc1ccc(Cn2nnnc2CN(Cc2cc3ccc(C)cc3[nH]c2=O)C2CCCC2)cc1,-16,9,0,10,13,x,x
Cc1cccc(NC(=O)[C@@H]2CC(=O)O[C@@H]2c2ccccc2)c1C,x,-5,x,x,x,x,x
O=C(NNc1ccccc1Br)C(O)(c1cccc(C(F)(F)F)c1)c1cccc(C(F)(F)F)c1,4,30*,2,-1,6,6,1
SMILES,BJeLR viability,PrPC surface inh,FBA Mtb inh,RecA splice inh,GDH-TPI counter,PrPC confirm,LD9 tox
CC(=O)Nc1c(-c2ccc(F)cc2)nc2ncccn12,x,-6,x,x,x,x,x
O=C(O)c1cc(-c2cccs2)nc2ccc(Br)cc12,12,40*,17,-1,13,78*,-5
Cc1cc(NC(=O)COc2ccc3ccccc3c2Br)no1,x,80*,-1,x,-7,101*,-2
COC(=O)Cc1c(C)c2ccc(OCC(=O)N3CCCC(C)C3)c(C)c2oc1=O (stereo unspecified),-17,26*,120*,2,10,38*,9
CC#CC[N+](C)(C)CCCCCCCCCCCC,17,25*,0,5,1,28*,16*
CC(C)(C)c1ccc(S(=O)(=O)N2CCCC2C(=O)N2CCN(c3ccccc3)CC2)cc1 (stereo unspecified),x,-3,x,x,x,x,x
COC(=O)C1=C(C)N(Cc2ccc(C(F)(F)F)cc2)C(=NCc2ccc(C(F)(F)F)cc2)NC1c1ccccc1 (stereo unspecified),x,2,x,x,x,x,x
CCN(CC)C(=O)C1CCCc2c1[nH]c1ccc(Cl)cc21 (stereo unspecified),28,26*,3,-5,1,7,-7
CCO[C@H]1OC(C(=O)Nc2ccccc2)=C[C@@H](c2ccc(C(F)(F)F)cc2)[C@@H]1CCCO,-4,31*,-1,0,-5,6,-3
CCOc1ccc(-c2cc(C(=O)NCCCn3ccnc3)c3cc(Br)ccc3n2)cc1,2,25*,6,2,9,82*,0
CCCC(=O)N1CCC[C@]2(CC[C@@H](CCC(=O)OCC)O2)C1,x,3,x,x,x,x,x
C[C@@H]1CCCN1c1ccc2c(c1)OCCCN(C1CC1)S2(=O)=O,x,3,x,x,x,x,x
CC(OC(=O)c1ccc(S(=O)(=O)N2CCCCC2)cc1)C(=O)Nc1ccc(C(N)=O)cc1 (stereo unspecified),x,-5,0,x,-3,x,x
CC(C)c1nc(SCC(=O)Nc2nc3c(s2)CCCC3)c2ccccc2n1,0,60*,0,29,5,75*,-1
CCc1cc2c(=O)c(-c3ccc4c(c3)OCCO4)coc2cc1OS(C)(=O)=O,6,36*,-3,2,9,31*,6
C[C@@H]1OCN(C)[C@H]2C[C@H]3c4[nH]c5cccc(-c6cccc(F)c6)c5c4CCN3C(=O)[C@@H]12,x,3,x,x,x,x,x
Cc1ccc(-c2nnc(SCC(=O)Nc3ccc(-c4nc5ccc(C)cc5s4)cc3)n2Cc2ccco2)cc1,x,-4,x,x,x,x,x
CC(=O)Nc1ccc(NC(=O)CSc2nnc(-c3n[nH]c4c3CCC4)n2N)cc1,x,0,x,x,x,x,x
CCOC(=O)CC[C@@]1(C(=O)OCC)C[C@@H](CC(=O)N2CCN(C(=O)c3ccco3)CC2)C(=O)N2CCCC=C21,x,3,x,x,x,x,x
Cc1ccc(S(=O)(=O)NCCCN2CCCC2)cc1,10,55*,-1,-1,10,-1,-10
NS(=O)(=O)c1ccc(NC(=O)CSc2ccc3ccccc3n2)cc1,8,36*,-1,1,18,43*,-1
COC(=O)[C@H](C)N(Cc1cn(Cc2ccccc2)nn1)S(=O)(=O)c1ccccc1Br,x,4,x,x,x,x,x
Cc1ccc(S(=O)(=O)c2c(N)n(/N=C/c3ccco3)c3nc4ccccc4nc23)cc1,9,-1,16,x,23,x,x

# Compound activity: PubChem, several laboratories
